The values that follow come from PubChem BioAssay (Tox21).

The structures appear in SMILES notation. Where “and” joins values, the source holds several entries; their conditions need not be identical. Identical values can stand only once. Records with an inconclusive call do not appear. Entries that show only a call come without a potency. A structure can be active in one record and inactive in another. Calls of active or inactive are those of the source. Calls come from the whole dose curve; as a rule, active = well fitted cell-killing curve with a large enough effect in the repeat runs; inconclusive = weak or mixed curves; inactive = flat fitted curve, though single readings scatter.
Potency is the fitted concentration of half-maximal effect.

A short description of this assay: qHTS assay to identify small molecule antagonists of the estrogen related receptor (ERR) signaling pathway from Tox21 library - cell viability counter screen (AID 1224834). Note: nearly all actives have a fitted effect of over 30% in size. The settings on record: ERR reporter cells viability, CellTiter-Fluor, 17.5 h; series mostly up to 92.4 µM; viability change, negative = cytotoxic: at the top concentration. An excerpt: National Center for Advancing Translational Sciences [NCATS]
NIH Chemical Genomics Center [NCGC]
U.S. Environmental Protection Agency [EPA]
National Institutes of Environmental Health Sciences [NIEHS]
National Toxicology Program [NTP]
U.S. Food and Drug Administration [FDA]
Estrogen related receptors (ERRs), the first orphan nuclear receptors discovered, play an important role in the control of cellular energy metabolism. ERRs are required for high-energy production in response to the environmental challenges. ERR-alpha was also identified as an adverse marker for breast cancer progression; ERR-alpha-positive tumors have a poor prognosis. To screen and to identify environmental compounds that perturb the ERR signaling pathways could provide valuable information for potential therapeutic or preventive measures in the treatment of metabolic disease. To differentiate true ERR antagonists or agonist from cytotoxic substances, the assay is multiplexed with cell viability assay.
Tox21 Assay Protocol Summary:
The ERR cells were dispensed at 2,000 cells/5 ul/well in 1536-well white plates using a Multidrop dispenser. After the assay plates were incubated at a 37 C/5% CO2 incubator for 6 hours, 23 nL of compounds dissolved in DMSO, positive and negative controls or DMSO only was transferred to the assay plate by a pin tool. The plates were incubated at 37 C for 17.5 hours. 1 ul/well of CellTiter-Fluor reagent was added into the assay plates using a Flying Reagent Dispenser. After 30-minute incubation at 37 C/5% CO2, the fluorescence intensity in the plates was measured using a ViewLux plate reader.
On to `CCCCCCCCCCCCCCCC[N+](C)(C)Cc1ccccc1`, for which the Potency was 63.1 µM (active) and 49.4 µM (active) and 23.7 µM (active).
The same measure, in the same setting: under `Cn1c(=O)c2c(ncn2C)n(C)c1=O` stands 55.1 µM (active) and inactive; under `COc1ccc(C(Cl)=C(c2ccc(OC)cc2)c2ccc(OC)cc2)cc1`, “inactive”; under `CCCCC(CC)C(=O)O` (stereo not given), “inactive”.
On the same count and under the same terms, for `NS(=O)(=O)O` the value was “inactive”; for `C=C1CC[C@H](O)C/C1=C\C=C1/CCC[C@]2(C)[C@@H]([C@H](C)CCCC(C)C)CC[C@@H]12`, 54 µM (active); for `NC(=O)n1c(O)c(C(=O)c2cccs2)c2cc(Cl)ccc21`, 23.7 µM (active).
Still for that read-out and setting: under `O=C1OC2(c3ccccc31)c1cc(Br)c(O)c(Br)c1Oc1c2cc(Br)c(O)c1Br` stands 11 µM (active) and 25 µM (active) and 26.6 µM (active); under `CNNCc1ccc(C(=O)NC(C)C)cc1`, “inactive”.
For `COc1ccc2c(c1)c(CC(=O)O)c(C)n2C(=O)c1ccc(Cl)cc1`, the “viability change, negative = cytotoxic” value was -1.83% [at 42.5 µM] (inactive).
As to `O=c1[nH]cc(F)c(=O)[nH]1`, the Potency was 31.8 µM (active) and inactive.
On the same count and under the same terms, for `CN(C)CCOC(C)(c1ccccc1)c1ccccn1` (stereo not given) the value was “inactive”.
Still for that read-out and setting: for `Cc1ccc(S(=O)(=O)O)cc1` the value was “inactive”.
On to `CCCCCCCCCCCC[N+](C)(C)Cc1ccccc1`, for which the Potency was 60 µM (active) and 66.4 µM (active) and 23.7 µM (active).
On the same count and under the same terms, under `C/C=C/C=C/C(=O)O` stands “inactive”.
As to `O=C1O[C@H]([C@@H](O)CO)C(O)=C1O`, the Potency result is “inactive”.
Still for that read-out and setting: for `CN(N=O)C(=O)N[C@@H]1[C@@H](O)[C@H](O)[C@@H](CO)O[C@@H]1O` the value was “inactive”; for `CN1[C@@H]2CC(OC(=O)[C@H](CO)c3ccccc3)C[C@H]1[C@@H]1O[C@@H]12` (stereo not given in full), “inactive”; for `CN(C)CCOC(c1ccccc1)c1ccccc1`, “inactive”.
On to `CCCc1cc(=O)[nH]c(=S)[nH]1`, for which the Potency entry is “inactive”.
Turning to `Nc1c(N=Nc2ccc(-c3ccc(N=Nc4cc(S(=O)(=O)O)c5ccccc5c4N)cc3)cc2)cc(S(=O)(=O)O)c2ccccc12`, the Potency was 21.7 µM (active).
The same measure, in the same setting: for `Cc1cccc(C)c1` the value was “inactive”.
Still for that read-out and setting: under `C=C(C)C(=O)OCC(C)O` (stereo not given) stands “inactive”.
The same measure, in the same setting: for `Cc1ncc([N+](=O)[O-])n1CCO` the value was “inactive”.
On to `O=C1NC(=O)C(c2ccccc2)(c2ccccc2)N1`, for which the Potency result is “inactive”.
On the same count and under the same terms, under `CCCCCCc1ccc(O)cc1O` stands 61.3 µM (active); under `O=c1[nH]cnc2c1ncn2[C@H]1CC[C@@H](CO)O1`, “inactive”.
The same measure, in the same setting: under `C=CCc1ccc(O)c(OC)c1` stands “inactive”; under `CS(=O)(=O)OCCCCOS(C)(=O)=O`, “inactive”.
Same read-out and setting: under `CCN(CC)C(=O)c1cccc(C)c1` stands “inactive”.
As for `O=C1c2c(O)cccc2Cc2cccc(O)c21`, the Potency result was “inactive”.
For `C1CCC(C(CC2CCCCN2)C2CCCCC2)CC1` (stereo not given), the Potency was 29.8 µM (active).
Consider `CC1(C)O[C@@H]2C[C@H]3[C@@H]4CCC5=CC(=O)C=C[C@]5(C)[C@@]4(F)[C@@H](O)C[C@]3(C)[C@]2(C(=O)CO)O1`, for which the Potency entry was “inactive”.
Still for that read-out and setting: under `Oc1ccccc1` stands “inactive”; under `COc1ccc(OC(F)(F)F)cc1CN[C@H]1CCCN[C@H]1c1ccccc1`, 54.5 µM (active); under `NS(=O)(=O)c1cc2c(cc1Cl)NCNS2(=O)=O`, “inactive”.
In the case of `Cc1cc(C)nc(NS(=O)(=O)c2ccc(N)cc2)n1`, the Potency result was “inactive”.
Same read-out and setting: under `Nc1ccc(O)c([N+](=O)[O-])c1` stands 21.7 µM (active); under `O=C(O)c1ccccc1`, “inactive”.
Same read-out and setting: for `CC/C(=C(\c1ccccc1)c1ccc(OCCN(C)C)cc1)c1ccccc1` the value was 54.4 µM (active) and 54.9 µM (active) and 61.1 µM (active).
